Compound activity (PubChem)
Hits are enriched below; roughly 6.9% of the tested compounds scored in any of these assays.
L3MBTL1 block: inhibitors of human L3MBTL1 | Q9Y468 | AlphaScreen L3MBTL1–H3K9me1 peptide binding | Potency, µM (titrated, usually from 57.1 µM), for the others: at the highest dose activity, negative = inhibition, most hits filed as inhibitors | 230,000 compounds, 0.66% hits; note: % is set by controls: 0 for no effect and ±100 for the full control effect; nearly all actives have a fitted effect of over 60% in size
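AlphaScreen proximity signal between nickel-chelate acceptor and streptavidin donor beads (final 10 ug/mL) reports binding of 50 nM L3MBTL1 to 75 nM biotin-H3 K9me1 peptide; complex incubated with compounds 30 min at room temperature; cefsulodin titration as control.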
VDR inhibitor: blocks the human vitamin D receptor; P11473; VDR-SRC2-3 peptide fluorescence polarization, 2 h; Potency, µM, without a hit: max response, negative = inhibition, actives largely listed as inhibitors; 400,000 compounds, 0.93% hits; note: % is set by controls: 0 for no effect and ±100 for the full control effect
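Inhibition of the VDR/SRC2-3 peptide interaction is quantified by fluorescence polarization. Compounds (23 nl, pintool) incubate with the reagents for 2 hours at ambient room temperature.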
BAZ2B inh: blocks human BAZ2B. AlphaScreen BAZ2B-H3K14Ac peptide displacement. Potency, µM (top dose mostly 114 µM), for inactives: at the top dose activity change, negative = inhibition, hits mostly inhibitors. 360,000 compounds, 4.4% hits; note: % is set by controls: 0 for no effect and ±100 for the full control effect; nearly all actives have a fitted effect of over 60% in size
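In this displacement format the biotinylated H3(5-23) peptide acetylated at Lys14 serves as ligand at 50 nM, with BAZ2B at 50 nM in PBS pH 7.4 containing 0.01% Tween-20. Donor and acceptor beads are 10 ug/mL final.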
JMJD2A Tudor inh: blocks the human JMJD2A Tudor domain. O75164. AlphaScreen JMJD2A-Tudor / H3K4me3 peptide binding. Potency, µM (doses to about 114 µM), without a hit: at the top dose activity change, negative = inhibition, usual class: inhibitors. 390,000 compounds, 4.4% hits. AID 504339; note: % is set by controls: 0 for no effect and ±100 for the full control effect; nearly all actives have a fitted effect of over 50% in size
PLK1 PBD inh: inhibitors of human PLK1 polo-box domain binding. Plk1 PBD binding of FITC phosphopeptide, fluorescence polarization. AID 720504. Potency, µM, without a hit: max response, negative = inhibition, actives largely listed as inhibitors. 360,000 compounds, 2.8% hits. P53350; note: series mostly up to about 57 µM; % is set by controls: 0 for no effect and ±100 for the full control effect; nearly all actives have a fitted effect of over 65% in size
Target sequence (P53350 whole entry, looked up, the tested form may be a part): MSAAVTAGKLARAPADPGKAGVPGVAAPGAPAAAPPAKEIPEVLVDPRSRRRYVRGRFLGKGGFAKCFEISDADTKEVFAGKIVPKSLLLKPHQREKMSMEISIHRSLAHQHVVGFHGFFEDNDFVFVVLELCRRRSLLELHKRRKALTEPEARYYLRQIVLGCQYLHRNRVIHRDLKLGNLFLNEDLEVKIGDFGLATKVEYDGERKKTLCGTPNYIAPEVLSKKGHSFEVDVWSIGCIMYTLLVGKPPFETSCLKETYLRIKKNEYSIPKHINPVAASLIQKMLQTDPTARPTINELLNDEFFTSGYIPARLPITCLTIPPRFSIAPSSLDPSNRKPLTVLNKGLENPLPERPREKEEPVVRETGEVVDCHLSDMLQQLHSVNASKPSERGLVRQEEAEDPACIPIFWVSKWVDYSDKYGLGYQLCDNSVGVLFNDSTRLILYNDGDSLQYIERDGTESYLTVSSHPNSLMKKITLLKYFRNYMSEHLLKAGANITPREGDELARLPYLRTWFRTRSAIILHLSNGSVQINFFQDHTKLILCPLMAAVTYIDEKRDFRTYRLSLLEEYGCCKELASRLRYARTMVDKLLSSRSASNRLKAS
HP1b binding inh: blocks HP1-beta chromodomain binding to methylated histone tails. P83916. AlphaScreen HP1-beta / biotin-H3K9me3 peptide binding. 390,000 compounds, 0.56% hits. Potency, µM (titrated, usually from 114 µM), without a hit: top-dose activity change, negative = inhibition, usual class: inhibitors; note: nearly all actives have a fitted effect of over 70% in size
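AlphaScreen: HP1-beta (50 nM) preformed 30 min with biotin-H3(1-18)K9me3 peptide (50 nM) in PBS pH 7.4, 0.01% Tween-20. Compound added for 30 min at RT, then streptavidin donor/nickel chelate acceptor beads (10 ug/mL) for 30 min.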
* marks the source's active call; other numbers are inactive results; ? = inconclusive; · = not tested or not shown; ! = not active in a repeat; [ ] = another dose, or the depositor's remark. Calls come from the whole dose curve; as a rule, active = well fitted curve in the direction sought with a large enough effect; inconclusive = small, poorly fitted or top-dose-only effect, or another doubt; inactive = no such curve, though single readings can be large; an effect the other way counts as inactive or inconclusive. Potency is the fitted concentration of half-maximal effect.

SMILES	L3MBTL1 block	VDR inhibitor	BAZ2B inh	JMJD2A Tudor inh	PLK1 PBD inh	HP1b binding inh
O=C(/C=C/c1ccccc1)N1CCC(N2CCC(C(=O)N3CCOCC3)CC2)CC1	-3%	1%	4%	-12%	-10%	32%
COC(=O)CSc1nc2sc3c(c2c(=O)n1-c1ccccc1C)CC(C)(C)OC3	·	0%	-1%	-20%	·	37%
C#CCOCCOCCOCCNc1nc(N2CCN(C(=O)CCCCCCCCCCNC(=O)[C@H](CCCCN)n3cc(CCCC(=O)O)nn3)CC2)nc(N2CCN(C(=O)CCCCCCCCCCNC(=O)[C@H](CCCCN)n3cc(CCCC(=O)O)nn3)CC2)n1	-9%	?	-34%	?	-21%	32%
COc1ccc(N=Nc2ccc(N)nc2N)cc1	-17%	9%	40µM*	40µM*	-6%	?
Cc1cn2c(=O)c(S(=O)(=O)NCCc3ccccc3)c(C)nc2s1	·	8%	-11%	2%	·	34%
CCCNC(=O)c1ccc2c(c1)sc1nc(-c3ccc(C)cc3)cn12	·	5%	-2%	-6%	·	35%
CC(C)Oc1ccc(C(=O)N(Cc2ccc(N(C)C)cc2)Cc2ccco2)cc1	·	10%	13µM*	25µM*	·	?
S=c1[nH]nc(-c2ccncc2)n1Cc1ccccc1	0%	9%	·	7.9µM*	-6%	26%
Clc1ccc(CN2CCN(c3ncccn3)CC2)cc1Cl	-3%	7%	79µM*	13µM*	-1%	-24%
NS(=O)(=O)c1cccc(NC(=O)COC(=O)CC2CC3CCC2C3)c1 (stereo unspecified)	·	2%	-7%	-14%	3%	20%
COc1cc2nc(SCc3ccc(Cl)cc3)n3nc(CCn4nc(C)cc4C)nc3c2cc1OC	·	-9%	·	-28%	·	-16%
Cc1cccc(-c2nnc(SCC(=O)Nc3cc(C)on3)n2C)c1	·	0%	-14%	-16%	-10%	-16%
CN(C(=O)c1ccc(OC2CCN(Cc3ccccn3)CC2)cc1)C1CCCCC1	·	16%	-24%	-14%	3%	56%
Cc1nc(NC(=O)C23CC4CC(CC(C4)C2)C3)sc1Cc1ccc2c(c1)OCO2	-1%	-3%	-36%	?	-5%	-2%
CCC(=O)Nc1cccc2cccnc12	9%	3%	-5%	6%	-21%	67%
CC(=O)c1ccc(C2CC(OCCF)=CC(=O)O2)cc1 (stereo unspecified)	·	·	·	·	-5%	·
Cc1ccc(-c2n[nH]c(=S)n2C)cc1	3%	0%	13%	3.2µM*	-13%	?
O=C(CSc1nnnn1C1CC2C=CC1C2)Nc1ccc(C(=O)O)cc1 (stereo unspecified)	5%	-12%	8%	-5%	-5%	7%
COc1cc(OC)cc(C(=O)Nc2nc(CC(=O)NC(C)c3ccccc3)cs2)c1 (stereo unspecified)	-10%	-11%	50µM*	-32%	-5%	0%
CCCCCc1cc(=O)oc2c(C(CCN3CCCC(C)C3)c3cc(OC)c(OC)c(OC)c3)c(OC)cc(OC)c12 (stereo unspecified)	·	-7%	-30%	?	-8%	6%
O=[N+]([O-])c1ccc(O)c(/C=N/Nc2ccccn2)c1	13µM*	-3%	4.5µM*	?	-4%	23%
Cc1cc(C)n(CCCNC(=O)c2ccc3c(c2)NC(=O)CS3)n1	-2%	-15%	7%	-17%	3%	22%
CC(CCc1ccco1)NC(=O)c1cccc2c1C(=O)N(C1CCCCC1)C2 (stereo unspecified)	·	-20%	5%	-28%	-2%	21%
COc1ccccc1OCC(=O)Nc1nc2c(s1)CC(C)CC2 (stereo unspecified)	·	7%	-17%	-30%	·	15%
C#CCOCCOCCOCCNc1nc(N2CCN(C(=O)CCCCCCCCCCNC(=O)[C@H]([C@@H](C)CC)n3cc(CCCCCN)nn3)CC2)nc(N2CCN(C(=O)CCCCCCCCCCNC(=O)[C@@H]([C@H](C)O)n3cc(C)nn3)CC2)n1	-30%	34%	56µM*	56µM*	-22%	?
SMILES	L3MBTL1 block	VDR inhibitor	BAZ2B inh	JMJD2A Tudor inh	PLK1 PBD inh	HP1b binding inh
Brc1ccccc1OCCN1CCOCC1	1%	-8%	?	3.2µM*	7%	?
O=C(CCl)Nc1c2c(nn1-c1ccccc1)CSC2	·	?	-13%	45µM*	27µM*	-18%[57 µM]
CCCCCCCCSc1nnc2[nH]c(=O)cc(N)n12	·	?	-19%	11µM*	3.4µM*	-17%
Nc1nc(NCc2ccco2)nc(N2CCCCCC2)c1[N+](=O)[O-]	-5%	-9%	50µM*	56µM*	2%	?
COc1cc(/C=C2\SC(=S)N(C(C(=O)O)c3ccccc3)C2=O)ccc1O (stereo unspecified)	0%	-18%	?	-32%	8%	?
O=C(N=Nc1ccc(NOC(=O)c2ccccc2Br)cc1)c1ccccc1O	-9%	·	7.9µM*	·	·	·
Brc1ccc2nc(-c3ccccc3)c(Nc3ccc4c(c3)OCO4)n2c1	·	2%	3%	3%	·	38%
Cc1ccsc1C(=O)OC(C)C(=O)NC1CCCCC1C (stereo unspecified)	-5%	5%	-4%	-4%	-2%	17%
COc1cc(CN2CCC(C(=O)NC3CCCC3)CC2)cc(Br)c1O	-8%	10%	50µM*	3.2µM*	-6%	-50%
O=C(O)/C(=C\c1ccc(F)cc1)c1ccc(-c2ccccc2)cc1	·	-17%	-29%	-17%[57.1 µM]	24µM*	-14%
COc1ccc(N2CCN(CCCNC(=O)c3ccc(CS(=O)(=O)c4ccc(Cl)cc4)o3)CC2)cc1	·	-21%	28µM*	14%	-10%	22%
COC(=O)N/N=C/c1cc(C)n(-c2ccc(Br)cc2)c1C	-18%	-9%	45µM*	-25%	3%	?
Cc1cccc(-c2nsc(SCC(=O)N3CCCC3)n2)c1	0%	5%	-5%	2%	?	3%
Cc1cccc(C)c1NC(=O)CSc1nc(C2CC2)nc2ccccc12	·	-13%	9%	-4%	-8%	1%
Cc1nc(N)sc1-c1csc(Nc2ccccc2)n1	-2%	?	50µM*	?	27µM*	-38%
Cc1ccc(-c2csc(NS(=O)(=O)c3cccc(F)c3)n2)o1	28µM*	?	·	56µM*	24µM*	-32%
OCc1ccc2c(c1)c(-c1ccc3c(c1)OCCO3)c(-c1ccccc1)n2-c1ccccc1	-28%	-18%	?	45µM*	-1%	-17%
c1ccc(COc2ccc(OCCCCN3CCCC3)cc2)cc1	?	-6%	56µM*	1.4µM*	-11%	?
CCCNC(=O)C1CCC(CNS(=O)(=O)c2ccc3c(c2)CC(C)N3C(C)=O)CC1 (stereo unspecified)	·	-3%	-2%	-11%	-2%	11%
Oc1c(Br)cc(Br)cc1/C=N/Nc1ccc(Cl)nn1	·	-13%	-10%	?	-9%	63%
